In the library only some 2% were active in any assay of this set; here they are far more common.
UHRF1 MBD2 ctr – UHRF1 methylated DNA binding inhibitors, primary screen, counter-screen for MBD2 inhibitor project, biochemical, TR-FRET, human UHRF1, single concentration; hit rate 0.75% among 370,000; inhibition, % at 4.4 µM; UHRF1 binding to methylated oligo; E3 ubiquitin-protein ligase UHRF1 (Homo sapiens), Q96T88; in the data active = inhibition above about 21%;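 note: UHRF1 SRA domain binding a hemimethylated CpG hairpin DNA probe; 0% = median of test compound wells and 100% = reference inhibitor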
Rin1 Abl inh – inhibitors of Rin1-Abl protein binding, primary screen, biochemical, TR-FRET; Tyrosine-protein kinase ABL1 (Homo sapiens) + Ras and Rab interactor 1 (Homo sapiens), …; inhibition, % at 7.35 µM; hit rate 0.4% among 360,000; AID 588664, 2011; in the data active = inhibition above about 5%, passing the limit was not always enough
Target sequence (P00519 whole entry, looked up): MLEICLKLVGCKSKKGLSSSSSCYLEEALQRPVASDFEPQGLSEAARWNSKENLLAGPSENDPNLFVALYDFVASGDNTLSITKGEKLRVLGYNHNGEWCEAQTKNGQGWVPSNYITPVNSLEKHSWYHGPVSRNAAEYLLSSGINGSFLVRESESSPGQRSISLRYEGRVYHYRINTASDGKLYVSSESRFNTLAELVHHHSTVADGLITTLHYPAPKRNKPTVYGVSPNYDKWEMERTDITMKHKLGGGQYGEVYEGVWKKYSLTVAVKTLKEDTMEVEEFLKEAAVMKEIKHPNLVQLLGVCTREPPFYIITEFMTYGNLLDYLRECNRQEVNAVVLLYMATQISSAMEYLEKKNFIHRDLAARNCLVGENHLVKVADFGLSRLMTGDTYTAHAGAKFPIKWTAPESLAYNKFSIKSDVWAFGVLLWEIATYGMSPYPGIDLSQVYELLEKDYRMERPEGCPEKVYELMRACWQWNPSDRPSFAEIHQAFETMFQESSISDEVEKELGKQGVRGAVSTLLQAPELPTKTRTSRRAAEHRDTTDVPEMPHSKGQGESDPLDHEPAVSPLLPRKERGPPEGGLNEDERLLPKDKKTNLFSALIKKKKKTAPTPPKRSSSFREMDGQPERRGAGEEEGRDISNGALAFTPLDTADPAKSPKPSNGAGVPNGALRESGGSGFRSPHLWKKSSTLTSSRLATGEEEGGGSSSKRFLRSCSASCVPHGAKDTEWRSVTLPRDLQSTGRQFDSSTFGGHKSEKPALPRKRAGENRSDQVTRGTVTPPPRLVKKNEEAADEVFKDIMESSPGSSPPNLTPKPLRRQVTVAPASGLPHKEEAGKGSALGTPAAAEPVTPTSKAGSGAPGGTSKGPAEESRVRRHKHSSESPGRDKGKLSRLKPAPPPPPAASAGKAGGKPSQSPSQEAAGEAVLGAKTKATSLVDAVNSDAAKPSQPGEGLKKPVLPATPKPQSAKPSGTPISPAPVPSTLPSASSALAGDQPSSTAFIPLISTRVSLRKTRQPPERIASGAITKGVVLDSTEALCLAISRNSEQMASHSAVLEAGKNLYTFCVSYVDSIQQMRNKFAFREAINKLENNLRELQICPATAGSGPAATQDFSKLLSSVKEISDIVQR
Target sequence (Q13671 whole entry, looked up): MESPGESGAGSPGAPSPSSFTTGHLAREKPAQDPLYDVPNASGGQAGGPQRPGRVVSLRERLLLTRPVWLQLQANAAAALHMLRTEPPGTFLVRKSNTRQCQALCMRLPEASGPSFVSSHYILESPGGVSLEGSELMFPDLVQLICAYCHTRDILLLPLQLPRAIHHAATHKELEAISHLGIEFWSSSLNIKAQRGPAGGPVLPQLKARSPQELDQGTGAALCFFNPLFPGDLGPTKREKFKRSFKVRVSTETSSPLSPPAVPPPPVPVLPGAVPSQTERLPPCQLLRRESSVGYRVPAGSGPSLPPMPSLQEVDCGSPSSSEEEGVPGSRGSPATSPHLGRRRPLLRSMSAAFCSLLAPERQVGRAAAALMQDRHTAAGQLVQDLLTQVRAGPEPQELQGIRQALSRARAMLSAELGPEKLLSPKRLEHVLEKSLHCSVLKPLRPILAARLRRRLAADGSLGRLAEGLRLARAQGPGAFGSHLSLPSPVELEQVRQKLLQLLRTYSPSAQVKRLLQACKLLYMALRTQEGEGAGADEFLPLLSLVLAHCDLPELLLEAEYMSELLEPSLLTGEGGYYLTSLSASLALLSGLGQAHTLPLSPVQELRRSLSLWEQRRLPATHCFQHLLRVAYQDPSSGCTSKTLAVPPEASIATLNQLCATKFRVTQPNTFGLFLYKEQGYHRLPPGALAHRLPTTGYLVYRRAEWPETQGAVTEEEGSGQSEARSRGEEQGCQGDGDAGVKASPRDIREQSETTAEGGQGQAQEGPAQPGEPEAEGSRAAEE
MBD2 inh – inhibitors of MBD2 binding to methylated DNA, primary screen, biochemical, TR-FRET, DNA-binding domain, human; inhibition, % at 4.4 µM; AID 686964, 2013; hit rate 0.31% among 370,000; MBD2 binding to methylated oligonucleotide; in the data active = inhibition above about 13%
TCR-CD3 inh – inhibitors of human TCR-CD3 interaction, primary screen, biochemical, fluorescence, TAMRA-labeled TCR probe. T-cell receptor (TCR). inhibition, % at 9.4 µM. hit rate 0.37% among 360,000;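 note: recombinant mutant TCR 2C K166C tagged with TAMRA read by polarization; 0% = receptor in buffer alone and 100% = receptor with positive control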
LEDGF integ inh – blockers of LEDGF/p75-dependent integrase strand transfer – biochemical, TR-FRET, high throughput, primary screen; HIV-1 integrase (with human LEDGF/p75); TR-FRET IN-LEDGF/p75 DNA integration, Eu/Cy5; inhibition, % at 3.7 µM; hit rate 0.64% among 370,000;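 active = inhibition above the screen-wide mean plus 3 SD, cut at about 13% in these data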;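 note: signal is the Cy5 over europium emission ratio at 671 and 618 nm; 0% = plate median of compound wells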
BSA TAMRA ctr – compounds interfering with TAMRA-BSA probe, counter-screen for TCR-CD3 interaction inhibitor project, biochemical, fluorescence, TAMRA-labeled BSA | shares compounds with TCR-CD3 inh | TAMRA-labeled BSA probe fluorescence counterscreen | inhibition, % at 9.4 µM | hit rate 10% among 1,200 | AID 652035, 2013; in the data active = inhibition above about 23%;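 note: 0% = buffer low control and 100% = reference high control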
TCR-CD3 inh conf – TCR-CD3 interaction inhibitors, retest, confirmation, biochemical, fluorescence, TAMRA-labeled TCR probe; shares compounds with TCR-CD3 inh; TAMRA-labeled TCR probe fluorescence binding assay; inhibition, % at 9.4 µM; hit rate 48% among 1,200; AID 652036, 2013
Active calls of the source: *. Cut-off read from the data, not from the text of the source, unless noted: active = inhibition above about 19%; inactive = the rest.

Cc1ccc(S(=O)(=O)N2CCC(C(=O)NNC(=O)c3ccccc3O)CC2)cc1 was read as UHRF1 MBD2 ctr -1.5, Rin1 Abl inh -3.0, MBD2 inh -3.0, TCR-CD3 inh 52.4*, LEDGF integ inh -5.6, BSA TAMRA ctr -5.4 and TCR-CD3 inh conf 36.2*.
`CCOc1ccc(-n2c(O)c(/C=N/NC(=O)C3COc4ccccc4O3)c3ccccc3c2=O)cc1` (stereo not drawn) gave UHRF1 MBD2 ctr 0.4, Rin1 Abl inh -5.4, MBD2 inh 3.6, TCR-CD3 inh 20.3*, LEDGF integ inh -1.0, BSA TAMRA ctr 0.3 and TCR-CD3 inh conf 36.5*.
For O=C(NNC(=O)c1cc2ccccc2cc1O)NC1CCCCC1 the results were UHRF1 MBD2 ctr -3.9, Rin1 Abl inh -0.2, MBD2 inh -3.1, TCR-CD3 inh 21.9*, LEDGF integ inh 4.0, BSA TAMRA ctr -10.5 and TCR-CD3 inh conf 18.1.
O=C(NNC(=O)c1c(O)c2ccccc2[nH]c1=O)c1ccccc1 was read as UHRF1 MBD2 ctr 0.3, Rin1 Abl inh 0.7, MBD2 inh -3.7, TCR-CD3 inh 41.0*, LEDGF integ inh 2.3, BSA TAMRA ctr -7.0 and TCR-CD3 inh conf 22.4*.
Cc1ccccc1C(=O)Nc1cccc(C(=O)N/N=C/c2cc(Cl)cc([N+](=O)[O-])c2O)c1 was read as UHRF1 MBD2 ctr -9.3, Rin1 Abl inh -1.0, MBD2 inh -6.6, TCR-CD3 inh 45.4*, LEDGF integ inh -9.5, BSA TAMRA ctr -6.3 and TCR-CD3 inh conf 55.7*.
O=S(=O)(NCCCCNS(=O)(=O)c1ccc(F)cc1)c1ccc(F)cc1 was read as UHRF1 MBD2 ctr -0.3, Rin1 Abl inh -0.1, MBD2 inh -2.7, TCR-CD3 inh -1.9 and LEDGF integ inh 3.4.
For Clc1cccc(CN2CCN(c3ncccn3)CC2)c1Cl the results were UHRF1 MBD2 ctr -6.7, Rin1 Abl inh 1.5, MBD2 inh -0.6, TCR-CD3 inh 2.4 and LEDGF integ inh 3.0.
Screening O=C(COc1ccc(Cl)cc1Cl)NC(=O)c1ccccc1 returned UHRF1 MBD2 ctr 0.4, Rin1 Abl inh 2.7, MBD2 inh -0.1, TCR-CD3 inh 9.4 and LEDGF integ inh -3.1.
Screening CCOC(=O)N1CCN(C(=O)CSc2cc(C)nc3c(-c4ccccc4OC)c(C)nn23)CC1 returned UHRF1 MBD2 ctr 3.3, Rin1 Abl inh -0.7, MBD2 inh -6.8, TCR-CD3 inh 5.4 and LEDGF integ inh 0.6.
For CC1CCC(NC(=O)c2cc(Cl)nc3ccccc23)CC1 (stereo not drawn) the results were UHRF1 MBD2 ctr 3.0, Rin1 Abl inh 3.3, MBD2 inh -1.3, TCR-CD3 inh -12.8 and LEDGF integ inh -1.9.
`CCOC(=O)c1c(C)[nH]c(C(=O)N/N=C/c2cc([N+](=O)[O-])ccc2O)c1C` gave UHRF1 MBD2 ctr 1.3, Rin1 Abl inh 2.3, MBD2 inh 5.8, TCR-CD3 inh 21.2*, LEDGF integ inh 4.6, BSA TAMRA ctr -9.7 and TCR-CD3 inh conf 40.7*.
Cc1cc(C)nc(SCCC(=O)Nc2ccccc2C)n1 was read as UHRF1 MBD2 ctr 2.2, Rin1 Abl inh 1.5, MBD2 inh -0.9, TCR-CD3 inh 107.2*, LEDGF integ inh 2.8, BSA TAMRA ctr 3.5 and TCR-CD3 inh conf 0.5.
`CN(C)c1ccc(Cc2cc3c(O)ccc(O)c3cc(Cc3ccc(N(C)C)cc3)c2=O)cc1` gave UHRF1 MBD2 ctr 51.3*, Rin1 Abl inh 11.3, MBD2 inh 35.3*, TCR-CD3 inh 42.6*, LEDGF integ inh 63.5*, BSA TAMRA ctr 16.8 and TCR-CD3 inh conf 37.9*.
Screening COc1ccccc1C1=NNC(=Nc2cccc(S(=O)(=O)N(C)C)c2)SC1 returned UHRF1 MBD2 ctr -0.6, Rin1 Abl inh 4.0, MBD2 inh -5.2, TCR-CD3 inh 5.9 and LEDGF integ inh 3.6.
Cc1coc2c1C(=O)C(=O)c1c-2ccc2c1CCCC2(C)C was read as UHRF1 MBD2 ctr 0.2, Rin1 Abl inh 0.5, MBD2 inh -2.0, TCR-CD3 inh 122.7*, LEDGF integ inh 6.7, BSA TAMRA ctr -1.4 and TCR-CD3 inh conf 0.7.
`O=C(NNC(=O)c1cc2ccccc2cc1O)Nc1ccc(F)cc1F` gave UHRF1 MBD2 ctr -5.8, Rin1 Abl inh 3.4, MBD2 inh -0.9, TCR-CD3 inh 19.9*, LEDGF integ inh -0.3, BSA TAMRA ctr 4.5 and TCR-CD3 inh conf 19.1*.
CCNC(=O)NC(=O)C(C)OC(=O)CCCc1nc2ccccc2s1 (stereo not drawn) was read as UHRF1 MBD2 ctr -0.4, Rin1 Abl inh 1.3, MBD2 inh 4.9, TCR-CD3 inh 3.5 and LEDGF integ inh 1.5.
`COCCCNC(=O)CC(C)c1ccccc1` (stereo not drawn) gave UHRF1 MBD2 ctr -1.4, Rin1 Abl inh 1.0, MBD2 inh -7.3, TCR-CD3 inh 110.1*, LEDGF integ inh 3.5, BSA TAMRA ctr 3.3 and TCR-CD3 inh conf 6.4.
CCOc1ccc(NC(=O)NNC(=O)c2ccc3ccccc3c2O)cc1 was read as UHRF1 MBD2 ctr -3.5, Rin1 Abl inh -4.9, MBD2 inh -2.1, TCR-CD3 inh 31.5*, LEDGF integ inh 0.4, BSA TAMRA ctr -8.3 and TCR-CD3 inh conf 22.7*.
Screening CCOc1ccc(-n2c(SCC(=O)Nc3ccc(S(=O)(=O)Nc4nccs4)cc3)nnc2-c2ccc(C(C)(C)C)cc2)cc1 returned UHRF1 MBD2 ctr 0.2, MBD2 inh 2.0 and LEDGF integ inh -1.5.
For CC(C)c1nc2oc3c(NCC4CCCO4)ncnc3c2c2c1COC(C)(C)C2 (stereo not drawn) the results were UHRF1 MBD2 ctr 3.4, Rin1 Abl inh 0.0, MBD2 inh 3.0, TCR-CD3 inh -1.0 and LEDGF integ inh 1.4.
For COc1ccccc1/C=C1\SC(=S)N(CCC(=O)NNC(=O)c2ccccc2OC)C1=O the results were UHRF1 MBD2 ctr -0.5, Rin1 Abl inh 2.7, MBD2 inh -0.6, TCR-CD3 inh 27.8*, LEDGF integ inh 1.5, BSA TAMRA ctr -9.5 and TCR-CD3 inh conf 18.6.
Screening COc1ccccc1-c1csc(-n2ncc(C#N)c2N)n1 returned UHRF1 MBD2 ctr -15.4, Rin1 Abl inh 0.6, MBD2 inh 1.1, TCR-CD3 inh 4.8 and LEDGF integ inh 2.1.
`NC(=O)c1ccc(-n2nnnc2SCC(=O)c2ccc(O)c(O)c2)cc1` gave UHRF1 MBD2 ctr -1.3, Rin1 Abl inh 1.6, MBD2 inh 0.0, TCR-CD3 inh 28.4*, LEDGF integ inh -4.3, BSA TAMRA ctr -10.1 and TCR-CD3 inh conf 38.9*.

Screening data deposited in PubChem BioAssay by The Scripps Research Institute Molecular Screening Center.
